# Bioassay records (PubChem)
# CatB inh = human cathepsin B inhibitors, primary screen, biochemical, fluorogenic substrate; P07858; purified cathepsin B, fluorescence; inhibition, %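 (tested at 10 µM)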; 63,000 compounds, 0.1% hits; AID 453, 2006; in the data active = inhibition above about 21%;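 note: 0% = enzyme with no compound and 100% = no enzyme blank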
# CatB mix inh = cathepsin B inhibitors from pooled compounds, primary screen, biochemical, compound mixtures, AMC fluorescence | P07858 | Purified cathepsin B, AMC dipeptide fluorescence | inhibition, %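 (ten-compound pools at 5 µM per compound and 50 µM total)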 | 62,000 compounds, 0.06% hits; in the data active = inhibition above about 22%, passing the limit was not always enough; inconclusive = no clear call, values can overlap the other calls;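 note: 0% = enzyme without compound and 100% = no enzyme blank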
# CatL block = inhibitors of human cathepsin L, biochemical. 58,000 compounds, 0.17% hits. purified cathepsin L, fluorogenic substrate, fluorescence. Procathepsin L (Homo sapiens), P07711. inhibition, %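 (tested at 10 µM)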; in the data active = inhibition above about 45%;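 note: 0% = enzyme with no compound and 100% = no enzyme blank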
# Target sequence (P07711 114-288 limits assumed): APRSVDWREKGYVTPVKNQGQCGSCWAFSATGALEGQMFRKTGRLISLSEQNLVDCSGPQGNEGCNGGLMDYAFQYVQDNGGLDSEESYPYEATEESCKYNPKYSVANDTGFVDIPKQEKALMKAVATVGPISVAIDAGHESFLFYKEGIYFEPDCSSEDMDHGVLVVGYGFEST
# Target sequence (P07711 292-333 limits assumed): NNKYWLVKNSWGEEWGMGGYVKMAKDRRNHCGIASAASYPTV
# CatS block = inhibitors of human cathepsin S, biochemical, compound mixtures. P25774. recombinant cathepsin S, AMC dipeptide fluorescence, pooled mixtures. inhibition, %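 (tested at 5 µM per compound within 10-compound mixtures)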. 62,000 compounds, 0.06% hits; in the data active = inhibition above about 32%, passing the limit was not always enough; inconclusive = no clear call, values can overlap the other calls;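 note: 0% = enzyme without compound and 100% = blank without enzyme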
# WNV NS2B-NS3 inh = inhibitors of WNV NS2B-NS3 protease, primary screen, biochemical, fluorogenic substrate | 65,000 compounds, 0.18% hits | Genome polyprotein (West Nile virus), P06935 | z-score (no concentration beside the values) | fluorogenic substrate Ex360/Em465; stronger effect = lower value; in the data active = z-score below about -3
# Target sequence (P06935 1371-1501 limits assumed): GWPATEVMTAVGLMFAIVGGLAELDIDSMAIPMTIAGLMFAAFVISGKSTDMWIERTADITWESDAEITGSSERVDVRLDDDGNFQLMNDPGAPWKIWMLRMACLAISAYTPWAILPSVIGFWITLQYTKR
# Target sequence (P06935 1502-1679 limits assumed): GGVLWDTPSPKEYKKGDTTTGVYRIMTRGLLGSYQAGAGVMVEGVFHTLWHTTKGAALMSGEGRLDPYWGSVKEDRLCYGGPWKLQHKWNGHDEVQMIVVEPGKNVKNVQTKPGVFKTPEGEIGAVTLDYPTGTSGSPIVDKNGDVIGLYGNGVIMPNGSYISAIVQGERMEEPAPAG
# Numbers without * were called inactive; ? = inconclusive; nt = no result shown. The list is not random: actives were taken first. Their share in the collection is about 0.42%.
SMILES,CatB inh,CatB mix inh,CatL block,CatS block,WNV NS2B-NS3 inh
CC[C@@H](C)[C@H](NC(=O)C1CCN(C(=O)[C@@H](NS(=O)(=O)c2ccc(C)cc2)C(C)C)CC1)C(=O)O,0,22,nt,-6,1.4
O=C(Nc1ccc(Cl)cc1)NC1CCCC1Cc1ccco1 (stereo unspecified),-2,-1,-3,0,-4.8*
Cn1nnnc1SCC(=O)N1CCN(c2cccc(Cl)c2)CC1,-5,6,1,3,-0.18
O=C(CCN1C(=O)c2ccccc2C1=O)OCN1C(=O)c2ccccc2C1=O,-3,-1,-5,5,-0.28
CC(=O)NC(CCS(C)(=O)=O)C(=O)Nc1cccc(C(C)=O)c1 (stereo unspecified),nt,nt,nt,nt,0.67
CN1CCN(C(=O)CSc2nc(-c3cccs3)cc(-c3cccs3)c2C#N)CC1,-8,7,-30,8,-1.8
Cc1ccc(/C=N/c2sc3c(c2C#N)CCC3)s1,5,0,105*,-7,0.02
O=C(c1cc2ccccc2oc1=O)N1CCN(c2ccc(N3CCOCC3)nn2)CC1,1,3,10,-2,-4*
O=C(CNC(=O)c1ccco1)OCN1C(=O)c2ccccc2C1=O,21*,25*,1,-10,0.12
Cc1ccc2nc(Nc3ccc4[nH]c(=O)[nH]c4c3)c(-n3nc(C)cc3C)nc2c1,nt,nt,nt,nt,-1.4
COCc1cc(C)c2c(N)c(C#N)sc2n1,-1,-1,-27,10,0.39
COc1ccc(CCNC(=O)c2c(O)c3cccc4c3n(c2=O)CC4)cc1,0,-5,1,4,-4.7*
COc1ccc2oc(=O)c(C(=O)N3CCN(C45CC6CC(CC(C6)C4)C5)CC3)cc2c1,-2,-7,nt,-12,0.6
CC(=O)NCc1cn2c(C)csc2n1,-6,3,nt,6,-0.72
O=C(c1ccco1)N(CCCN1CCOCC1)c1nc(-c2ccc(Cl)cc2)cs1,-2,-2,18,-5,-3.1*
Cc1ccc2nc(C(F)OC(F)(F)F)[nH]c2c1 (stereo unspecified),-1,4,nt,12,0.11
CN(C)CCNc1nc2c(c(=O)[nH]c(=O)n2C)n1CC(O)COc1ccc(Cl)cc1 (stereo unspecified),7,-1,47*,1,-1.1
Cn1c(C(=O)NCCN2CCc3ccccc3C2)cc2c(=O)n(C)c3ccccc3c21,3,2,13,74*,1.4
O=C(CC1CCCC1)OCn1nnc2ccccc2c1=O,-1,7,24,2,0.02
CC(C)COC(=O)Cn1cnc2ccc(Br)cc2c1=O,7,2,11,-2,-1.5
C=CCSC1=C(C#N)C(c2ccc(OCC)cc2)CC(=O)N1 (stereo unspecified),2,-4,102*,?,0.35
COc1ccc2nc(/N=C\N(C)C)sc2c1,41*,1,14,7,0.2
CCN(CC)CCNc1nc2c(c(=O)[nH]c(=O)n2C)n1CC(O)COc1ccc(Cl)cc1Cl (stereo unspecified),1,2,19,-2,-0.98
O=C(OC(C(=O)NCc1cccs1)c1ccccn1)c1cccs1 (stereo unspecified),35*,28*,19,5,-0.71
O=C1CC(N2CCOCC2)C(=O)N1Cc1ccc(N2CCCC2=O)cc1 (stereo unspecified),5,2,4,-9,-3.2*
SMILES,CatB inh,CatB mix inh,CatL block,CatS block,WNV NS2B-NS3 inh
O=C(CCS(=O)(=O)Cc1ccccc1)Nc1nc2c(s1)CCCC2,6,5,nt,5,-0.82
Nc1nonc1C(=O)NCCNCc1ccccc1OCc1ccccc1F,23*,25,16,10,-0.09
Cn1c(C(=O)NCCN2CCN(c3ccccc3F)CC2)cc2c(=O)n(C)c3ccccc3c21,-3,8,30,39,-0.31
COc1ccc(N2CCN(CC(=O)Nc3cc(C)on3)CC2)cc1,4,-1,14,6,-0.16
CCOc1ccc2sc(NS(=O)(=O)c3ccc(OC)c(OC)c3)nc2c1,-1,3,6,-3,0.36
CCCn1nnnc1SCC(=O)N(C(C)C)C(C)C,5,1,4,-1,0.32
CCn1cc(C(=O)Nc2cccc(C(=O)OC)c2)c(=O)c2ccc(C)nc21,-2,4,-1,-7,-6.2*
CC(C)Oc1ccc(/C(O)=C2/C(=O)C(=O)N(CCN(C)C)C2c2ccco2)cc1 (stereo unspecified),3,-2,8,-1,-0.09
O=C(NCCCN1CCN(Cc2ccccc2)CC1)C1CCN(c2nnc(-n3cccc3)s2)CC1,3,1,64*,9,-0.66
N#Cc1nc(N2CCCCC2)nc(N2CCOCC2)n1,13,7,58*,58*,0.4
Cc1ccc(OCC(=O)Nc2ccc(N3CCCC3)cc2)cc1C,3,4,61*,-5,-0.81
CC1CCN(CCCNC(=O)c2ccc(CS(=O)(=O)Cc3ccccc3F)o2)CC1,6,1,5,9,0.55
COCCNC(=O)C(c1cccc(OC)c1)N(C(=O)Cn1nnc2ccccc21)c1cccnc1 (stereo unspecified),23*,-4,5,10,0.97
C=C1[C@@H](C)C2[C@H](Cc3ccccc3)NC(=O)[C@]23OC(=O)CC[C@H](O)CCC[C@H](C)C/C=C/[C@H]3[C@@H]1O (stereo partly specified),5,-9,-1,-5,-0.05
Nc1nonc1C(=O)NCCNCc1cc(Br)ccc1OCc1ccccc1F,12,24,12,5,0.31
CCOc1ccc(C2CC(=O)NC(SC)=C2C#N)cc1 (stereo unspecified),-1,1,8,3,0.72
CCCCn1c(N)c(N(CCC(C)C)C(=O)CSc2nnc(C)s2)c(=O)[nH]c1=O,5,6,7,15,-0.24
COc1ccc(N2CCN(CCCNS(=O)(=O)c3c(C)noc3/C=C/N(C)C)CC2)cc1,1,-1,75*,14,0.52
N#Cc1ccsc1NC(=O)c1cnccn1,66*,1,24,4,-0.49
O=S(=O)(c1ccccc1)N1CCN(S(=O)(=O)c2ccccc2)C1,4,3,7,-4,0.91
Cc1nnc(SCc2nnc(-c3ccccc3Br)o2)n1-c1ccccc1,0,8,82*,5,-0.35
O=S(=O)(/N=S1/CC=CCN1S(=O)(=O)c1ccccc1)c1ccccc1 (stereo unspecified),35*,?,nt,-19,0.0011
COc1ccc(N2CCN(c3nc4c(c(=O)[nH]c(=O)n4C)n3CCCc3ccccc3)CC2)cc1,5,-1,6,13,0.67
O=C(NCc1ccc(F)cc1)C1CCC(=O)N1CCc1ccccc1 (stereo unspecified),42*,-3,11,-1,2.4
COc1ccc(-c2cn3c(C)c(C(=O)N4CCN(c5ccc(OC)cc5)CC4)sc3n2)cc1,-4,5,0,4,-0.36
CCOC(=O)N1CCN(c2c(N3CCN(c4ccccn4)CC3)c(=O)c2=O)CC1,3,4,86*,4,-0.09
CN(C)CCCNc1oc(-c2cccc(Cl)c2)nc1C#N,-1,-1,-70,19,0.54
